Only some compounds are listed: those with a hit (about 3.2% of all), similar ones and a draw of the others.
Ecoli rRNA inh: inhibitors of bacterial rRNA selective over humanized ribosomes; GFP signal change (wild-type ribosome), % (test concentration not listed); E. coli WT GFP vs humanized-ribosome RFP mutants, fluorescence, 24 h; hits give low values; DMSO median 0, no signal -100; 350,000 compounds, 1.6% hits; AID 720706;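 active means significant combined selectivity score with lowered wild-type GFP, culture density cut under 30%, mutant RFP and density less affected; inactive means any of these conditions unmet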
ERAP1 inh: inhibitors of human ERAP1 aminopeptidase | recombinant ERAP1, Leu-AMC fluorescence, 60 min | AID 652197 | Q9NZ08 | inhibition, % at 10.7 µM | 340,000 compounds, 0.15% hits;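 active means mean replicate inhibition of at least 30%, or all replicates individually reaching that 30% level; inactive means mean below 30% and not every replicate reaching it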
Target sequence (Q9NZ08 whole entry, looked up): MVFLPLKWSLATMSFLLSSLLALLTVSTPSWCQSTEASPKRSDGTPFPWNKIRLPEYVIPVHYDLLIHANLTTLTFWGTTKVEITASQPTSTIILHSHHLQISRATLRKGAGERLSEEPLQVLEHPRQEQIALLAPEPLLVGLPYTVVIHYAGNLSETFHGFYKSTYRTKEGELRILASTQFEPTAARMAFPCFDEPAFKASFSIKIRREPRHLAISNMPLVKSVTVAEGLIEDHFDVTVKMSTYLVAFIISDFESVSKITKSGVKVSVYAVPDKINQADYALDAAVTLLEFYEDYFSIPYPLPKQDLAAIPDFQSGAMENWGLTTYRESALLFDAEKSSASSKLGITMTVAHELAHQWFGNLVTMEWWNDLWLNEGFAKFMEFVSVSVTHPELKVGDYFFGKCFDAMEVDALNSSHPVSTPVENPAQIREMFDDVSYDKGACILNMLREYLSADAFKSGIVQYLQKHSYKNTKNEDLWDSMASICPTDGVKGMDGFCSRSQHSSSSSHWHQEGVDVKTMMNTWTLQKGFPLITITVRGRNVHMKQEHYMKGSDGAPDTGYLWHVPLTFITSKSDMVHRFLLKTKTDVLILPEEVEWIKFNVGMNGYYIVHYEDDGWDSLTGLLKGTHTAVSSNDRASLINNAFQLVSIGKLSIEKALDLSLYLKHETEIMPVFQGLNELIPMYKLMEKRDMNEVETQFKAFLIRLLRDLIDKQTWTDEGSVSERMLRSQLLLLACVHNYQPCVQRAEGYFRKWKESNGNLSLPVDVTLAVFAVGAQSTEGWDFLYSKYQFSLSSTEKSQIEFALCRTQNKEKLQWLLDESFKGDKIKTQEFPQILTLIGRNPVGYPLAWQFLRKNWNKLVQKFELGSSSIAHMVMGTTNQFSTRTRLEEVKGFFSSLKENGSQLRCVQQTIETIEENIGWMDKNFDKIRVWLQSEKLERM
CaV13 ICDI inh: Disruptors of the CACNA1D IQ motif to Ca2+-dependent inactivation inhibitor domain association, primary screening, Förster resonance energy transfer in intact living … | 340,000 compounds, 0.098% hits | inhibition, % at 12.3 µM | HEK cells, CFP/YFP FRET ICDI-IQ, plate reader, 10 min; percent FRET-ratio fall versus neutral wells;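 active means mean replicate inhibition of at least 30% and at least 1% of replicates passing that level; inconclusive means only one of the two criteria is met; inactive means neither criterion is met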
DENV2 CPE: DENV2-induced cell death inhibition | DENV2-infected cells, cytopathic effect rescue, plate reader | CPE inhibition, % at 9.99 µM | 350,000 compounds, 1.7% hits; in the data active means CPE inhibition above about 20%, passing the limit was not always enough; inconclusive means no clear call, values can overlap the other calls; tested in BHK-21 cells
INS-1E GSIS act: primary screen for activators of insulin secretion dependent on glucose, INS-1E cells, GLuc reporter luminescence; INS-1E GLuc reporter insulin secretion, 2-3 h; activation, % at 16.6 µM; 370,000 compounds, 0.61% hits;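 active means lowest replicate activation of at least 40%, so every replicate reaches that level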
PGC1a acetyl inh: PGC1a acetylation modulation, inhibitor mode. inhibition, % at 15.6 µM. U2OS PGC1a acetylation, AlphaScreen anti-acetyl-lysine; with virally co-expressed GCN5 acetyltransferase. 350,000 compounds, 0.17% hits;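 active means every replicate shows inhibition of at least 40%; inconclusive means mean inhibition at least 40% but some replicate below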
Large screens that a line does not name were inactive; ! = not active in a repeat.

COc1ccc2c3c(n(C)c2c1)[C@@H](CO)N(C)CC31CN(S(=O)(=O)c2cccc(C)c2)C1	none (no result: CaV13 ICDI inh)
C[C@@H]1CN([C@@H](C)CO)C(=O)c2cc(N(C)C)ccc2O[C@@H](C)CCCCO[C@@H]1CN(C)C(=O)Nc1ccc(F)cc1	none (no result: CaV13 ICDI inh)
COc1ccc2c3c([nH]c2c1)[C@H](CO)N(CC1CC1)CC31CN(C(=O)c2ccccc2F)C1	none (no result: ERAP1 inh, CaV13 ICDI inh)
Cc1cccc(OCCn2c(=O)sc3ccccc32)c1	none (no result: Ecoli rRNA inh, ERAP1 inh, DENV2 CPE)
COc1ccc(C/C(N)=N/OC(=O)c2cccs2)cc1	none
COCCNc1nc2c(c(=O)n(C)c(=O)n2C)n1CCCc1ccccc1	none
CN1c2ccc(C3=CCCCC3)cc2[C@@H]2[C@@H](CCN2C(=O)C2CC2)[C@@H]1CO	none (no result: CaV13 ICDI inh, PGC1a acetyl inh)
CCS(=O)(=O)Nc1ccc2c(c1)C(=O)N(C)[C@H]1CC[C@H](CC(=O)NCCOC)O[C@H]1CO2	none (no result: CaV13 ICDI inh, PGC1a acetyl inh)
COc1ccc2c3c([nH]c2c1)[C@@H](CO)N(C(=O)CC1CC1)CC31CCN(C(=O)CC2CC2)CC1	none (no result: ERAP1 inh, CaV13 ICDI inh)
Oc1ccccc1C=NNC(=S)NC1CC2C=CC1C2 (stereo unspecified)	none (no result: INS-1E GSIS act)
CCCn1nc(NS(=O)(=O)c2ccccc2[N+](=O)[O-])c2cc3ccccc3nc21	Ecoli rRNA inh -21
O=C(C1CCC1)N1CCCCN2[C@H](CO)[C@@H](c3ccc(-c4cccc(F)c4)cc3)[C@@H]2C1	none (no result: Ecoli rRNA inh, CaV13 ICDI inh, INS-1E GSIS act)
CC(=O)COc1cc(C)cc2oc(=O)cc(-c3ccccc3)c12	none
COc1ccc(NC(=O)N(C)C[C@H]2Oc3ccc(NC(=O)Cc4ccccc4)cc3C(=O)N([C@H](C)CO)C[C@H]2C)cc1	none (no result: ERAP1 inh, CaV13 ICDI inh, DENV2 CPE)
Cc1nc(SCC(=O)NCc2ccco2)c2c3c(sc2n1)CCCC3	none (no result: Ecoli rRNA inh, ERAP1 inh, CaV13 ICDI inh, DENV2 CPE, INS-1E GSIS act)
CCN1C(=O)S/C(=C/c2ccc(Sc3nc4ccccc4[nH]3)o2)C1=O	Ecoli rRNA inh -23
COc1ccc2c3c(n(C)c2c1)[C@H](CO)N(C(C)=O)CC31CN(Cc2nccs2)C1	none (no result: CaV13 ICDI inh)
CC(=O)OCC(O)C1(O)CCC2C3CCC4=CC(=O)CCC4(C)C3C(O)CC21C (stereo unspecified)	DENV2 CPE 22 (no result: Ecoli rRNA inh, CaV13 ICDI inh, INS-1E GSIS act)
C[C@@H]1CCCCO[C@@H](CN(C)C(=O)c2ccncc2)[C@@H](C)CN([C@H](C)CO)C(=O)c2cc(NC(=O)Cc3ccccc3)ccc2O1	DENV2 CPE 24!
C[C@H]1CN([C@@H](C)CO)C(=O)c2cc(C#CC3(O)CCCC3)cnc2O[C@@H]1CN(C)C(=O)Cc1ccncc1	none (no result: CaV13 ICDI inh)
Cc1cc(Br)ccc1NC(=O)CNC(=O)Cc1ccc(S(=O)(=O)N2CCOCC2)s1	DENV2 CPE 39.1
Cc1ccc(S(=O)(=O)c2ccc([N+](=O)[O-])o2)cc1	INS-1E GSIS act 99 (no result: PGC1a acetyl inh)
O=C(NCc1nc2ccccc2[nH]1)C1=C[C@@H](C2CC2)C[C@@H](OCc2ccc(CO)cc2)O1	Ecoli rRNA inh -27
Clc1ccc(CNC2CCN(Cc3ccccc3)CC2)cc1	none
O=C(C[C@@H]1CC[C@@H]2[C@H](COC[C@H](O)CN2C(=O)c2ccccc2)O1)Nc1ccc(-c2ccccc2)cc1	DENV2 CPE 44.3 (no result: CaV13 ICDI inh)
Cn1cccc2[nH]c(=O)nc1-2	ERAP1 inh 88.8 (no result: PGC1a acetyl inh)
CCN1/C(=C\c2ccc3cc(C)ccc3[n+]2CC)Sc2cc(C)c(C)cc21	none (no result: PGC1a acetyl inh)
CC(C)C[C@H]1COc2cc(NCc3ccc(Cl)c(Cl)c3)ccc2S(=O)(=O)N1	Ecoli rRNA inh -26 (no result: PGC1a acetyl inh)
CN(CC(=O)Nc1ccccc1Br)c1ncnc2sccc12	none
Cc1occc1C(=O)NCc1ccccc1	none (no result: Ecoli rRNA inh, ERAP1 inh, DENV2 CPE, INS-1E GSIS act)
O=C(Nc1ccc(N2CCOCC2)cc1)c1ccc(S(=O)(=O)N2CCCCC2)cc1	none (no result: Ecoli rRNA inh, ERAP1 inh, CaV13 ICDI inh, DENV2 CPE, INS-1E GSIS act)
O=C1OC(N2C(=O)CC[C@H]2C(=O)NCC2CCCO2)c2ccccc21 (stereo partly specified)	DENV2 CPE 27.8 (no result: Ecoli rRNA inh, CaV13 ICDI inh)
Cc1nn(-c2ccccc2)c2c1C1(C(=O)N3c4c(cccc41)C(C)CC3(C)C)C(C#N)=C(N)O2 (stereo unspecified)	Ecoli rRNA inh -46
CN(C)C(=O)c1ccc(-c2ccc3c(c2)[C@@H]2[C@@H](CCN2C(=O)C2CCCC2)[C@@H](CO)N3C)cc1	DENV2 CPE 65.0 (no result: CaV13 ICDI inh)
O=C(O)[C@H]1CCCN1C(=O)c1ccccc1N1C(=O)[C@@H]2Cc3c([nH]c4ccccc34)C(c3cccc(Cl)c3)N2C1=O (stereo partly specified)	none (no result: CaV13 ICDI inh)
O=C(Nc1nnc(-c2ccncc2)o1)c1ccccc1	Ecoli rRNA inh -35.4 (no result: PGC1a acetyl inh)
C[C@@H]1CN([C@@H](C)CO)C(=O)c2cc(NC(=O)CCCN(C)C)ccc2O[C@@H](C)CCCCO[C@@H]1CN(C)Cc1ccc(C(F)(F)F)cc1	PGC1a acetyl inh 110.0 (no result: CaV13 ICDI inh)
CCC(=O)N1C[C@H](O)COC[C@H]2O[C@H](CC(=O)NCc3ccccc3Cl)CC[C@@H]21	none (no result: ERAP1 inh, CaV13 ICDI inh)
COc1cccc(CC(=O)OCC(=O)Nc2nnc(-c3ccccc3)o2)c1	Ecoli rRNA inh -27, DENV2 CPE 103 (no result: CaV13 ICDI inh)
CO[C@@H]1CN(C)C(=O)c2cc(NC(=O)Nc3cc(F)ccc3F)ccc2OC[C@H](C)N(C(=O)c2ccccn2)C[C@H]1C	none (no result: ERAP1 inh, CaV13 ICDI inh, DENV2 CPE)
Cc1ccc(S(=O)(=O)Nc2ccccc2C(=O)NCc2cccnc2)cc1	PGC1a acetyl inh 91.4
CO[C@H](CN(C)Cc1cc(F)ccc1F)[C@@H](C)CN([C@@H](C)CO)S(=O)(=O)c1ccc(F)cc1	DENV2 CPE 103 (no result: CaV13 ICDI inh)
CC(=O)N[C@@H]1CC[C@H](CCNC(=O)C2CC2)O[C@H]1CO	none (no result: CaV13 ICDI inh)
COc1ccc([Si](C)(C)[C@@H]2[C@@H](CCO)O[C@]3(C(=O)N(Cc4ccc(NC(C)=O)cc4)c4ccccc43)[C@H]2C)cc1	DENV2 CPE 20 (no result: Ecoli rRNA inh, CaV13 ICDI inh, INS-1E GSIS act)
